Screens: PubChem BioAssay, National Center for Advancing Translational Sciences (NCATS)
The list is not random: actives were taken first. Their share in the collection is about 9.9%.
SW480 rereplic: DNA re-replication induction in SW480 cells | SW480 DNA re-replication, Hoechst DNA content imaging, 48 h | Potency, µM (doses to about 46.1 µM), most hits filed as activators | hit rate 1.8% among 340,000; further: nearly all actives have a fitted effect of over 55% in size
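Hoechst fluorescence of nuclei (405 nm excitation, 500-530 nm emission) measured by plate-scanning imager after 48 hr compound exposure at 37 C; re-replication scored as increased number of nuclei with elevated intensity.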
IL1B secr inh: blocks inflammasome-driven IL-1 beta release. THP-1 LPS/ATP IL-1B secretion, AlphaLISA, 16 h; hits give low values. activity change, % at 57.5 µM. hit rate 4.7% among 360,000. AID 743279; in the data active means activity change below about -50%; inconclusive means mostly about -30% to -49%
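Secreted IL-1B measured by AlphaLISA bead assay after 16 h compound exposure of THP-1 cells; compounds (final up to 57.5 uM) added 1 h before LPS (250 ng/mL) and ATP (1.25 mM) stimulation; lower signal means less secretion.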
MCF10A rereplic: induces DNA re-replication in MCF 10a normal breast cells; hit rate 2.9% among 350,000; Potency, µM (highest dose often 46.1 µM), usual class: activators; MCF 10A DNA re-replication, Hoechst nuclear intensity, 48 h; further: nearly all actives have a fitted effect of over 50% in size
KB-3-1 cytotox: KB-3-1 parental cell cytotoxicity; Potency, µM (series often up to 46.1 µM), usual class: cytotoxic; hit rate 1.4% among 400,000; KB-3-1 viability, CellTiter-Glo ATP luminescence, 72 h; further: nearly all actives have a fitted effect of over 60% in size
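Using CellTiter-Glo luminescence, growth of non-resistant KB-3-1 adenocarcinoma cells is assessed 72 h after pin-tool compound addition at 37 °C. Normalized responses across the concentration series yield fitted curves.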
KB-V1 cytotox: kills drug-selected multidrug resistant KB-V1 cells | KB-V1 MDR cells viability, CellTiter-Glo, 72 h | Potency, µM (doses to about 46.1 µM), most hits filed as cytotoxic | hit rate 3.4% among 400,000 | AID 1347076; further: nearly all actives have a fitted effect of over 60% in size
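KB-V1, DMEM (no phenol red) + 10% FBS; cpd pin-transferred, titration series; 72 h, 37 degrees C; CellTiter-Glo, luminescence. Data normalized, curve-fit.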
Of the large screens only hits and unclear results are named; the others gave an inactive call. Unless noted, the call rests on the fitted dose curve; in most records, active means well fitted curve in the direction sought with a large enough effect; inconclusive means small, poorly fitted or top-dose-only effect, or another doubt; inactive means no such curve, though single readings can be large; an effect the other way counts as inactive or inconclusive.

COc1ccc(N(CC(=O)NCc2cccs2)S(=O)(=O)c2ccc(C(C)=O)cc2)cc1	none (no result: SW480 rereplic, MCF10A rereplic)
CN(C)N1C(N)=C(C#N)C(c2ccsc2)C2=C1CC(C)(C)CC2=O (stereo unspecified)	KB-V1 cytotox inconclusive
O=C(Nc1cccc(Cl)c1)OC1CCCCc2cccnc21 (stereo unspecified)	IL1B secr inh -80
CCCn1nc(C(=O)NC2CCCCCC2)c2ccccc2c1=O	KB-V1 cytotox 5.8µM
CN(C)c1ccc(Cc2cc3c(O)ccc(O)c3cc(Cc3ccc(N(C)C)cc3)c2=O)cc1	SW480 rereplic inconclusive, IL1B secr inh -113, MCF10A rereplic inconclusive, KB-3-1 cytotox inconclusive
C/C(=N\NC(=O)c1cccc(Br)c1)c1ccccn1	SW480 rereplic inconclusive, MCF10A rereplic 2.9µM, KB-3-1 cytotox inconclusive, KB-V1 cytotox 1.5µM
CCN(CC)S(=O)(=O)c1ccc(NC(=O)c2ccc(OCC3CCCO3)cc2)cc1 (stereo unspecified)	IL1B secr inh inconclusive, MCF10A rereplic inconclusive, KB-V1 cytotox 14.6µM
COc1ccc(CN2CCN(C(=O)c3ccc(S(=O)(=O)N4CCCCCC4)cc3)CC2)cc1F	KB-3-1 cytotox 23.1µM, KB-V1 cytotox inconclusive
CC1(C)Cc2c(sc3nc(-c4cccs4)n(N)c(=O)c23)CO1	SW480 rereplic inconclusive, MCF10A rereplic inconclusive, KB-V1 cytotox 8.2µM
CC(=O)OCC1OC(OC2C[C@]3(C)C(CC(O)C4C([C@](C)(CCC=C(C)C)OC5OC(CO)C(O)C(O)C5O)CC[C@]43C)[C@@]3(C)CCC(O)C(C)(C)C23)C(O[C@@H]2OC(C)C(O)C(O)C2O)C(O)C1O (stereo partly specified)	MCF10A rereplic 0.517µM
Cc1ccc2oc3c(c(=O)c2c1)C(c1cccc(Br)c1)N(Cc1ccco1)C3=O (stereo unspecified)	SW480 rereplic inconclusive, MCF10A rereplic inconclusive
CN(CC(=O)Nc1ccc(Cl)c(C(F)(F)F)c1)C(=O)Cc1ccsc1	IL1B secr inh -89
Cc1ccc(NC(=O)C2=C(C(=O)O)CCCC2)cc1Br	SW480 rereplic 8.2µM
COc1ccc(-c2csc(N3CCN(S(=O)(=O)c4ccc5c(c4)NC(=O)CO5)CC3)n2)cc1	SW480 rereplic 9.2µM, KB-3-1 cytotox inconclusive, KB-V1 cytotox inconclusive
O=[N+]([O-])c1ccc(NN=Cc2ccccc2)nc1	SW480 rereplic inconclusive
COc1ccc(N(CC(=O)Nc2cc(C)ccc2C)S(=O)(=O)c2ccccc2[N+](=O)[O-])c(OC)c1	KB-3-1 cytotox inconclusive
CC(NC(=O)Cn1ncc(Cl)c(Cl)c1=O)C12CC3CC(CC(C3)C1)C2 (stereo unspecified)	SW480 rereplic 5.2µM, IL1B secr inh -119, MCF10A rereplic 3.7µM, KB-3-1 cytotox 6.5µM, KB-V1 cytotox inconclusive
COC(=O)N/N=C/c1ccc([N+](=O)[O-])s1	SW480 rereplic inconclusive, KB-V1 cytotox inconclusive
CCOc1ccc(/C=C/C(=O)OCC(=O)NCCc2ccc(OCC)c(OCC)c2)cc1OC	none
O=C(CNC(=O)c1ccc(Cl)cc1)NC1CCCCC1	SW480 rereplic 8.2µM
CCOC(=O)C1=C(c2ccccc2)NC(SCC(=O)Nc2ccc(C)cc2)=C(C#N)C1c1ccco1 (stereo unspecified)	SW480 rereplic inconclusive, KB-V1 cytotox inconclusive
Cc1ccc(NC(=O)CN(C)C(=O)c2ccc(Cl)c([N+](=O)[O-])c2)cc1	IL1B secr inh -85
O=C(NC1CCCCC1)C(c1cccnc1)N(C(=O)CCl)c1ccc(F)cc1 (stereo unspecified)	SW480 rereplic 2.1µM, IL1B secr inh -103, MCF10A rereplic 18µM, KB-V1 cytotox 16µM
N#CCCN1CCN(C(=O)c2c(N)no[n+]2[O-])CC1	none
CC[C@@H]1[C@H]2CCCC(=O)N3CC[C@@H](C[C@@H]1Nc1ccccc1)[C@@H]23	KB-3-1 cytotox inconclusive, KB-V1 cytotox inconclusive
NC(=S)N/N=C/c1coc2c(ccc3ccccc32)c1=O	KB-3-1 cytotox 6.5µM, KB-V1 cytotox 5.2µM
Cc1cc(C)nc(NC(=O)/C=C/c2ccc(Cl)cc2Cl)c1	IL1B secr inh -53, MCF10A rereplic inconclusive, KB-V1 cytotox 9.2µM
NC(c1csc(Nc2cc(Oc3ccccc3)ncn2)n1)C1CCCCC1 (stereo unspecified)	KB-3-1 cytotox inconclusive, KB-V1 cytotox inconclusive (no result: SW480 rereplic, MCF10A rereplic)
O=C(NCCN1CCOCC1)c1cnn2c(-c3ccccc3)cc(-c3ccccc3)nc12	IL1B secr inh -55, MCF10A rereplic inconclusive, KB-V1 cytotox inconclusive
CCCCc1c(-c2cccc(OC)c2)ncn1CCc1ccccc1OC	IL1B secr inh -96, KB-3-1 cytotox inconclusive, KB-V1 cytotox 12µM (no result: SW480 rereplic, MCF10A rereplic)
CCOC(=O)c1ccc(-c2ccc(/C=C(\C#N)C(=O)NCC3CCCO3)o2)cc1 (stereo unspecified)	KB-V1 cytotox 16µM
O=C(Nc1ccncc1)c1cnn2c1NC(=C1CC1)C=C2C(F)F	KB-V1 cytotox inconclusive (no result: SW480 rereplic, IL1B secr inh, MCF10A rereplic)
O=C(CC1Oc2ccccc2NC1=O)NCc1ccccc1 (stereo unspecified)	none
CS(=O)(=O)N1CCCC(C(=O)Nc2ccc3c(c2)OCCO3)C1 (stereo unspecified)	none
CCC(C)(C)c1ccc(Oc2cccc(C(=O)O)c2)cc1	MCF10A rereplic inconclusive
O=C1OC(/C(=C\NCc2ccccc2)[N+](=O)[O-])c2ccccc21 (stereo unspecified)	none
CCCCOc1ccc(C2=NC(c3ccccc3)=Nc3ccc(OC)cc3N2)cc1	none (no result: SW480 rereplic, IL1B secr inh, MCF10A rereplic)
CCOc1cc(/C=C2\COc3ccccc3C2=O)ccc1OCC(=O)N(C)C	SW480 rereplic 14.6µM, IL1B secr inh -97.8, MCF10A rereplic 14.6µM, KB-V1 cytotox inconclusive
Cc1nc(-c2ccccn2)sc1C(=O)Nc1ccc(F)cc1	MCF10A rereplic inconclusive, KB-3-1 cytotox inconclusive, KB-V1 cytotox 18µM
O=C(O)c1ccc(S(=O)(=O)/N=C2\C=C(Nc3ccccc3F)C(=O)c3ccccc32)cc1	SW480 rereplic 6.5µM, IL1B secr inh -97, MCF10A rereplic 1.5µM, KB-3-1 cytotox inconclusive, KB-V1 cytotox inconclusive
CCc1ccc2[nH]c(=O)c(CN(CCN3CCCC3)C(=O)NC3CCCCC3)cc2c1	IL1B secr inh -56.2
CC1CCN(C(=O)c2ccc(NC3=C(Cl)C(=O)N(Cc4ccccc4)C3=O)cc2)CC1	SW480 rereplic inconclusive, IL1B secr inh -93.0, MCF10A rereplic 23.1µM, KB-3-1 cytotox inconclusive
COc1cccc(C(=O)N2CCC2(C)C(=O)O)c1 (stereo unspecified)	none (no result: SW480 rereplic, MCF10A rereplic)
CCc1nc2ccc(C(=O)NCCc3c[nH]c4ccccc34)cn2c1N(C)Cc1ccc(N(C)C)cc1	none (no result: SW480 rereplic, MCF10A rereplic)
Cc1cc(C)nc(NC(=O)/C=C/c2ccccc2Cl)n1	IL1B secr inh inconclusive
Cc1nnc(NC(=O)C(=O)c2cc(C)n(-c3ccc(C)c(C)c3)c2C)s1	none (no result: SW480 rereplic, IL1B secr inh, MCF10A rereplic)
CCOC(=O)COc1ccc([N+](=O)[O-])cc1-c1ccnc2cc(-c3ccc(C)cc3)nn12	none (no result: SW480 rereplic, IL1B secr inh, MCF10A rereplic)
CCN(CC)C(=O)CSc1nc2c(sc(=S)n2Cc2ccco2)c(=O)n1-c1ccccc1	KB-V1 cytotox 8.2µM
CCOC(=O)c1ccc(-c2ccc(/C=C(\C#N)C(=O)Nc3c(C)cccc3Cl)o2)cc1	none (no result: SW480 rereplic, IL1B secr inh, MCF10A rereplic)
